From PubChem BioAssay (NCATS) come the findings set out here.

Records with an inconclusive call do not appear. A number with no mark means an inactive call. Active and inactive are the calls of the source. Calls come from the whole dose curve.
% is set by controls: 0 for no effect and ±100 for the full control effect.

The experiment can be described thus: Cytotoxicity counterscreen for inhibitors of SARS-CoV-2 cell entry (AID 1645845). Note: nearly all actives have a fitted effect of over 50% in size. The conditions noted are these: cell viability (SARS-CoV-2 entry assay cells); series mostly up to 57.1 µM; activity change, negative = cytotoxicity: at the top concentration. An outline of the steps: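 48 h compound treatment (after 1 h preincubation), HEK293-ACE2 cells, 37 C/5% CO2; ATP luminescence endpoint; normalized to cell wells and media blanks.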
On the technique in general: Counterscreens check selectivity or assay interference.
For the compound `CCNC(=O)Nc1ncc(-c2cc(-c3c(C)cc(OC)cc3C)nc(-c3cnccn3)n2)s1`, the compound was classed as inactive. With `CC(C)C(N)C(=O)OCC(CO)OCn1cnc2c(=O)[nH]c(N)nc21` (stereo not given), the “activity change, negative = cytotoxicity” value is -4.03%.

For the compound `O=C(O)CCCCN(CCc1ccccc1OCc1ccc(CCc2ccccc2)cc1)Cc1ccc(C(=O)O)cc1`, the “activity change, negative = cytotoxicity” value was 3.56%. As for `C/C=C/C[C@@H](C)C(=O)[C@H]1C(=O)N[C@@H](C(C)C)C(=O)N(C)CC(=O)N(C)[C@@H](CC(C)C)C(=O)N[C@@H](C(C)C)C(=O)N(C)[C@@H](CC(C)C)C(=O)N[C@@H](C)C(=O)N[C@H](C)C(=O)N(C)[C@@H](CC(C)C)C(=O)N(C)[C@@H](CC(C)C)C(=O)N(C)[C@@H](C(C)C)C(=O)N1C`, the “activity change, negative = cytotoxicity” value was -8.46% [at 27.1 µM]. Take `COC(=O)C1=C(C)NC(c2ncc(F)cc2F)=N[C@H]1c1ccc(F)cc1Cl`: the “activity change, negative = cytotoxicity” value is 1.01%. Take `CO[C@H]1/C=C/O[C@@]2(C)Oc3c(C)c(O)c4c(O)c(c5c(c4c3C2=O)=NC2(CCN(CC(C)C)CC2)N=5)NC(=O)/C(C)=C/C=C/[C@H](C)[C@H](O)[C@@H](C)[C@@H](O)[C@@H](C)[C@H](OC(C)=O)[C@@H]1C`: the “activity change, negative = cytotoxicity” value is -4.18%.

Take `c1ccc(CNCc2ccc(CN3CCCNCCNCCCNCC3)cc2)nc1`: the “activity change, negative = cytotoxicity” value is 4.7%. For `CC(/C=C/[C@@H]1C[C@]1(C)c1ccc2c(c1)C(C)(C)CCC2(C)C)=C\C(=O)O`, the compound was called inactive. For the compound `C=CC(=O)N1CCC(CNc2ncnc(N)c2-c2ccc(Oc3ccccc3)cc2)CC1`, the result was inactive. Regarding `Cc1ccc(NC(=O)Nc2nnc(Sc3ncnc4cc(OCCCN5CCOCC5)ccc34)s2)cc1`, the outcome was inactive.

Regarding `CC(C)S(=O)(=O)c1ccc2nccc(Nc3ccc4scnc4c3)c2c1`, the “activity change, negative = cytotoxicity” value was -19.8%. In the case of `CCOc1cc(C(=O)N2CCC(N3CCN(C)CC3)CC2)ccc1Nc1ncc2c(n1)N(C1CCCC1)c1ccccc1C(=O)N2C`, the “activity change, negative = cytotoxicity” value was -19.4%. Turning to `Cc1nc(NC(=O)N2CCCC2C(N)=O)sc1-c1ccnc(C(C)(C)C(F)(F)F)c1` (stereo not given), the “activity change, negative = cytotoxicity” value was -13%.

With `O=C(Cc1ccccc1)Nc1nnc(CCSCCc2nnc(NC(=O)Cc3ccccc3)s2)s1`, the “activity change, negative = cytotoxicity” value is 4.89%. Take `CCOCc1nc2c(N)nc3ccccc3c2n1CC(C)(C)O`: the outcome was inactive. Regarding `NS(=O)(=O)NCCNc1nonc1C(=Nc1ccc(F)c(Br)c1)NO`, the outcome was inactive. Consider `Nc1ncnc2c1ncn2[C@@H]1O[C@H](CO)C[C@H]1O`, for which the “activity change, negative = cytotoxicity” value was -8.02%.

On to `CC1=C(c2ccc(O)cc2)[C@H](c2ccc(OCCN3CCCCC3)cc2)Oc2cc(O)ccc21`, for which the “activity change, negative = cytotoxicity” value was -1.39%. Regarding `CONC(=O)c1ccccc1Nc1cc(Nc2cc(C)nn2C(C)C)ncc1Cl`, the compound was classed as inactive. Consider `CCOc1ccc(-n2c([C@@H](C)N(Cc3cccnc3)C(=O)Cc3ccc(F)c(C(F)(F)F)c3)nc3ncccc3c2=O)cc1`, for which the result was inactive. As for `COc1cc(-c2cn(C)c(=O)c3cnccc23)c(OC)cc1CN(C)C`, the outcome was inactive. On to `Cc1[nH]cnc1CN1CCN(C(=O)N[C@@H](CC(C)C)C(=O)O)[C@@H](Cc2ccccc2)C1=O`, for which the call was inactive. For `CCn1c(N)c(C(=O)NC)c(=O)c2ccc(C#CC(C)(O)COC)nc21` (stereo not given), the “activity change, negative = cytotoxicity” value was -11.9%. As to `O=C1CC[C@H](N2Cc3c(OCc4ccc(CN5CCOCC5)cc4)cccc3C2=O)C(=O)N1`, the compound was classed as inactive.

For `COc1c(C)cc(NC(=O)c2nn(Cc3ccc(F)cc3)c3c2CN(C(=O)c2ccc[nH]2)C[C@]3(C)C(N)=O)cc1C`, the “outcome” value is “inactive [at 19 µM]”. As for `O=C(c1c(F)ccc(NS(=O)(=O)N2CC[C@@H](F)C2)c1F)c1c[nH]c2ncc(-c3cnc(C4CC4)nc3)cc12`, the result was inactive. As for `N#Cc1ccc(Cn2cncc2CN2CCN(c3cccc(Cl)c3)C(=O)C2)cc1`, the “activity change, negative = cytotoxicity” value was -2.14%. Regarding `O=C(c1ccc(/C=C/c2n[nH]c3ccccc23)cc1)N1CCNCC1`, the “activity change, negative = cytotoxicity” value is -33.7%.

Turning to `O=C(O)[C@H](CC(=O)N1C[C@H]2CCCC[C@H]2C1)Cc1ccccc1`, the “activity change, negative = cytotoxicity” value was 1.9%. As to `O=c1cc(N2CCOCC2)oc2c(-c3ccc4c(c3)OCCO4)csc12`, the “activity change, negative = cytotoxicity” value was -24.7%. For `CCN(c1cc(-c2ccc(CN3CCOCC3)cc2)cc(C(=O)NCc2c(C)cc(C)[nH]c2=O)c1C)C1CCOCC1`, the “activity change, negative = cytotoxicity” value is -17.8%. `O=C(Nc1cnn2ccc(N3CCC[C@@H]3c3cc(F)ccc3F)nc12)N1CC[C@H](O)C1`: the call was inactive. For `C[C@H]1CN(C2COC2)CCN1c1ccc(Nc2cc(-c3ccnc(N4CCn5c(cc6c5CC(C)(C)C6)C4=O)c3CO)cn(C)c2=O)nc1`, the result was inactive. With `CN(CCOc1ccc(-c2ccc3c(c2)OCO3)cc1C(C)(C)C)CC(=O)O`, the “activity change, negative = cytotoxicity” value is 2.26%. As for `CC(=O)[C@]1(N)Cc2c(O)c3c(c(O)c2[C@@H](O[C@H]2C[C@H](O)[C@H](O)CO2)C1)C(=O)c1ccccc1C3=O`, the “activity change, negative = cytotoxicity” value is -4.54%.

For `CC(C)(C)C(=O)CN1C(=O)[C@H](NC(=O)Nc2cccc(C(=O)O)c2)CN(C2CCCCC2)c2ccccc21`, the compound was called inactive. As to `CC(C)(C)Sc1c(CC(C)(C)C(=O)O)n(Cc2ccc(Cl)cc2)c2ccc(OCc3ccc4ccccc4n3)cc12`, the outcome was inactive. In the case of `Nc1nc(F)nc2c1ncn2[C@@H]1O[C@H](COP(=O)(O)O)[C@@H](O)[C@@H]1O`, the compound was called inactive. Regarding `O=S(=O)(NCCNC/C=C/c1ccc(Br)cc1)c1cccc2cnccc12`, the “activity change, negative = cytotoxicity” value was -16%. For the compound `CCc1cc(/C(C)=N/OCc2ccc(C3CCCCC3)c(C(F)(F)F)c2)ccc1CN1CC(C(=O)O)C1`, the “activity change, negative = cytotoxicity” value was 3.52%.
